Screening results as filed in PubChem.
Six1-Eya2 blk: qHTS Assay for Inhibitors of the Six1/Eya2 Interaction. Homeobox protein SIX1 (Homo sapiens) + Protein phosphatase EYA2 (Homo sapiens), …. AlphaScreen GST-Six1/His-Eya2 binding, biochemical; hits give low values. activity change, % (no concentration beside the values). actives 0.56% (n = 360,000); in the data active = activity change below about -65%; inconclusive = mostly about -30% to -63%; also: % is scaled to controls: 0 for no effect and ±100 for the full control effect
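Six1/Eya2 binding was read as AlphaScreen signal after compounds were pinned into GST-Six1 plus His-tagged Eya2 (5X stock 250/500 nM) in pH 8.0 Tris/NaCl/TCEP buffer, beads added, then incubated 1 h, 37 C, dark.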
CtBP-E1A inh: qHTS Assay for Inhibitors of the CtBP/E1A Interaction | CtBP / adenovirus E1A interaction (AlphaScreen) | AlphaScreen GST-E1A/His-CtBP binding, 1536-well; hits give low values | activity change, % (test concentration not listed) | actives 0.49% (n = 340,000) | AID 651724, 2012; in the data active = activity change below about -65%; inconclusive = mostly about -30% to -63%; also: % is scaled to controls: 0 for no effect and ±100 for the full control effect
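AlphaScreen with 125 nM GST-E1A and 125 nM His-CtBP (5X stocks) in Tris pH 8.0, 300 mM NaCl, BSA, Tween 20, TCEP. Compounds preincubated 2 h at 37 deg C, then glutathione donor/nickel acceptor beads added for 1 h at 37 deg C in dark.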
VP16 counter: VP16 counterscreen qHTS for inhibitors of ROR gamma transcriptional activity | Drosophila S2 Gal4-VP16 UAS-luciferase, luminescence, 20 h | Potency, µM (highest dose often 53.6 µM), for the others: top-dose activity, negative = inhibition, most hits filed as inhibitors | actives 3.5% (n = 310,000) | AID 2546, 2010;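 also: Gal4-VP16 expression switched on by copper sulfate through the metallothionein promoter; potency is read from the fitted curve at half-maximal effect; % is scaled to controls: 0 for no effect and ±100 for the full control effect; nearly all actives have a fitted effect of over 50% in size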
p53 reactivation: qHTS assay for re-activators of p53 using a Luc reporter | H1299 p53-A138V BP100-luciferase reporter, luminescence, 24 h | Potency, µM (series often up to 92.2 µM), for inactives: top-dose activity change, positive = activation, usual class: activators | actives 0.063% (n = 320,000); also: potency is read from the fitted curve at half-maximal effect; % of control where 0% means no effect; nearly all actives have a fitted effect of over 45% in size
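p53-null H1299 cells stably carrying temperature-sensitive p53-A138V and a BP100-luciferase reporter were pinned with compounds (4-point, 1:5 series) and held 24 hrs at 37 deg C. Luminescence was read 10 min after detection reagent.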
RORgamma inh: qHTS for inhibitors of ROR gamma transcriptional activity; Nuclear receptor ROR-gamma (Mus musculus), P51450; Drosophila S2 Gal4-RORgamma UAS-luciferase reporter, 20 h; Potency, µM (titrated, usually from 53.6 µM), without a hit: at the top dose activity change, negative = inhibition, hits mostly inhibitors; actives 5.4% (n = 310,000); also: potency is read from the fitted curve at half-maximal effect; % is scaled to controls: 0 for no effect and ±100 for the full control effect; nearly all actives have a fitted effect of over 60% in size
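A Gal4/UAS one-hybrid system in insect cells: metallothionein-promoter Gal4–ROR gamma fusion plus Photinus luciferase reporter. Copper sulfate 700 uM final, 20 hr ambient incubation, luminescent detection after 10 min with reagent.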
* marks the source's active call; other numbers are inactive results; ? = inconclusive; / = no result given; ! = repeats disagree. This is a sample that favours compounds with a hit; in the whole collection about 5.4% have one here. Unless noted, calls follow the shape of the dose curve; as a rule, active = well fitted curve in the direction sought with a large enough effect; inconclusive = small, poorly fitted or top-dose-only effect, or another doubt; inactive = no such curve, though single readings can be large; an effect the other way counts as inactive or inconclusive.

SMILES | Six1-Eya2 blk | CtBP-E1A inh | VP16 counter | p53 reactivation | RORgamma inh
COC(=O)[C@]1(C)CC[C@@]2(C)CC[C@@]3(C)C4=CC=C5C(=CC(=O)C(O)=C5C)[C@@]4(C)CC[C@@]3(C)C2C1 (stereo partly specified) | / | / | 3.5µM* | / | 4µM*
C[C@]12[C@H](O)CC3C(CC[C@@H]4C[C@@H](O)CC[C@]34C)[C@@]1(O)CC[C@@H]2C1=CC(=O)OC1 (stereo partly specified) | / | / | -3% | / | -7%
COCCn1c(O)c(/C=N/NC(=O)CSC(=S)N2CCCC2)c(=O)[nH]c1=S | ? | -76* | / | 9% | /
CCc1ccc(N2C(=O)NC(=O)/C(=C\c3cccn3CCOc3ccc(C(C)C)cc3)C2=O)cc1 | -8 | -2 | 0.4µM* | ? | -22%
Nc1cc(Cl)ccc1O | / | / | 3% | / | -4%
Cc1ccc2c(Cl)cc(Cl)c(O)c2n1 | ? | -65* | 0.89µM*! | / | 0.56µM*!
C/C(=N\NC(=O)c1ccccc1O)c1c(O)n(Cc2ccccc2)c(=O)[nH]c1=O | -22 | 1 | -16% | 5% | 16µM*
O=C(c1ccccc1)C(CN1CCCC1)c1ccccc1 (stereo unspecified) | 11 | 2 | 4.5µM* | -26% | 5.6µM*
CCCCCOC(=O)c1ccccc1C(=O)OCCCCC | / | / | -5% | / | 20%
CC1OC(=O)C(C(C)C)NC(=O)C(C(C)C)OC(=O)C(C(C)C)NC(=O)C(C)OC(=O)C(C(C)C)NC(=O)C(C(C)C)OC(=O)C(C(C)C)NC(=O)C(C)OC(=O)C(C(C)C)NC(=O)C(C(C)C)OC(=O)C(C(C)C)NC1=O (stereo unspecified) | / | / | 0.56µM* | / | 0.25µM*
Clc1ccc(-c2nc3ccc(Cl)cn3c2CN2CCCCC2)cc1 | 3 | 6 | -23% | ? | 5µM*
C=CCn1c(O)c(/C=N/NC(=O)c2ccncc2)c(=O)[nH]c1=O | ? | -20 | -4% | 1% | -33%
CC1(C)C[C@H]2C=C(C=O)[C@]3(C=O)C[C@]3(C)[C@H]2C1 | -7 | 3 | 1.1µM* | -10% | 1.4µM*
O=C(Nc1ccc(Br)cc1C(=O)O)c1ccc2c(c1)C(=O)N(Cc1ccccc1)C2=O | -2 | -2 | ? | ? | 10µM*
C/C(=N\N1CCCCC1c1cccnc1)c1c(O)n(C2CCCCC2)c(=S)[nH]c1=O (stereo unspecified) | -18 | 0 | 4µM* | -10% | 3.2µM*
CC(C)c1cccc(C(C)C)c1OCCn1ccnc1 | 20 | 0 | ? | -10% | 22µM*
CC(C)[C@]12O[C@H]1[C@@H]1O[C@]13[C@]1(O[C@H]1C[C@H]1C4=C(CC[C@@]13C)C(=O)OC4)[C@@H]2O | / | / | 0.4µM* | / | 0.32µM*
Cc1cc(S(=O)(=O)NC(C)C)ccc1OCC(=O)N1CCN(Cc2ccc3c(c2)OCO3)CC1 | -8 | -3 | 7.9µM* | 0% | -29%
CCC(C=C[C@@H]1OC(=O)C=C[C@H]1C)=C[C@H](C)CC=CC(C)=C[C@@H](C)C(=O)[C@@H](C)[C@H](O)[C@@H](C)CC(C)=CC(=O)O | / | / | 1.3µM* | / | ?
CC(=O)C(O)C(c1ccccc1)c1c(O)c2ccccc2oc1=O (stereo unspecified) | / | / | -2% | / | 2%
COC(=O)/C(C)=C\CC12OC(C)(C)C3CC(C=C4C(=O)c5c(OC)c6c(c(CC=C(C)C)c5OC431)OC(C)(CCC=C(C)C)C=C6)C2=O (stereo unspecified) | / | / | -1% | / | ?
C/C(=N\NC(=O)c1ccccc1O)c1c(O)n(C2CCCCC2)c(=O)[nH]c1=O | 0 | / | 11µM* | 21% | 5µM*
O=C(Nc1ccccc1)c1ccccc1I | / | / | -12% | / | 26%
CC(C)CON=O | / | / | -4% | / | -12%
O=[N+]([O-])C(Br)Br | / | / | 11µM* | / | 13µM*
SMILES | Six1-Eya2 blk | CtBP-E1A inh | VP16 counter | p53 reactivation | RORgamma inh
Cc1cccc(-n2c(C)n[nH]c2=S)c1C | 6 | 0 | ? | / | 16µM*
CCC1/C=C/C=CCC(C)C(O)[C@@](C)(O)C(=O)C(C)C(O)C(C)C(=O)C(C)C(O)C(C)C=CC(=O)O[C@H]2C(C)C(CC1)O[C@]1(CCC(C)C(CC(C)O)O1)C2C (stereo partly specified) | / | / | 50µM* | / | 0.0006µM*
O=C(Cc1ccccc1)N1CCN(Cc2ccccc2Cl)CC1 | 1 | / | -16% | -4% | 9%
O=C(Cc1coc2cc3c(cc12)CCC3)OCC(=O)N1CCCC1=O | -3 | 11 | ? | -11% | -30%
CC[C@@H](CO)NC(=O)[C@H]1C=C2c3cccc4[nH]cc(c34)C[C@H]2N(C)C1 | / | / | 6% | / | -17%
C[C@@H]1C[C@@H]2[C@H]([C@H]3C=C(COC(=O)c4ccccc4)[C@@H](O)[C@]4(O)[C@@H](O)C(OC(=O)c5ccccc5)=C[C@@]14C3=O)C2(C)C | / | / | -19% | / | 3%
CNc1cc(Cl)c2nonc2c1[N+](=O)[O-] | -28 | -18 | 3.5µM* | -12% | 1µM*
CCCCC(=O)Cl | / | / | 5% | / | 15%
Fc1ccccc1CCNCc1cccc2ccccc12 | 17 | 16 | 20µM* | 18% | ?
N#CC(C#N)=C(C#N)c1ccc(Nc2ccccc2)cc1 | -5 | -8 | 14µM* | / | ?
CCCCn1c(=O)c(C(=O)NCc2ccncc2)c(O)c2ccccc21 | -1 | -2 | ? | 23% | ?
O=C1NC(=S)N(c2ccc(F)cc2)C(=O)/C1=C/c1ccco1 | / | / | -20% | / | -25%
c1ccc(Cn2ccnc2)cc1 | 1 | 23 | 0% | 3% | 6%
